The first assay concerns HT29 RNF43 G659fs (RNF43 659mut, CRISPR-edited). Description: cell viability activity relative to DMSO (negative = inhibition); higher = more viable cells (less growth inhibition). The conditions noted are these: 5 µM; 96 h. Here is the method:
(§1)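 Broad Repurposing Library primary screen at a single dose of 5 uM. HT29 sg-Ctrl and HT29 RNF43 G659fs CRISPR-edited isogenic cells were seeded at 2500 cells/well in 384-well plates in duplicate and treated for 96 h. Viability was read by CellTiter-Glo and reported as % activity relative to DMSO, with MG132 as the positive control (negative = growth inhibition).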
Take `O=C(O)[C@]1(Cc2cccc(Nc3nccs3)n2)CC[C@@H](Oc2cccc(Cl)c2F)CC1`: the cell viability activity is -24.5%.

In the case of `COC(=O)C[C@](O)(CCCC(C)(C)O)C(=O)O[C@@H]1C(OC)=C[C@]23CCCN2CCc2cc4c(cc2[C@H]13)OCO4`, the cell viability activity is -92.7%.

Consider `O=C1NC(=O)[C@@H](c2cn3c4c(cccc24)CCC3)[C@@H]1c1c[nH]c2ccccc12`, for which the cell viability activity is -50.8%.

Take `CCN(CC)CCNc1ccc(CO)c2sc3ccccc3c(=O)c12`: the cell viability activity is -23.1%.

With `Nc1ccc2cc3ccc(N)cc3nc2c1`, the cell viability activity is -64.5%.

On to `CN1CCC[C@@H]1Cc1c[nH]c2ccc(CCS(=O)(=O)c3ccccc3)cc12`, for which the cell viability activity is -25.1%.

Take `O=C(O)c1ccccc1-c1c2cc(I)c(=O)c(I)c-2oc2c(I)c(O)c(I)cc12`: the cell viability activity is -23%.

As to `COc1cc(C(=O)NC2CCN(C)CC2)c(F)cc1Nc1ncc2c(n1)N(C1CCCC1)CC(F)(F)C(=O)N2C`, the cell viability activity is -65.9%.

Turning to `CNC(=O)c1ccccc1Nc1cc(Nc2ccc(N3CCOCC3)cc2OC)ncc1C(F)(F)F`, the cell viability activity was -64.6%.

With `CCc1cnn2c(NCc3ccc[n+]([O-])c3)cc(N3CCCC[C@H]3CCO)nc12`, the cell viability activity is -88.2%.

Turning to `O=C(Nc1nc2ccc(NC(=O)C34CC5CC(CC(C5)C3)C4)cc2s1)c1ccccc1`, the cell viability activity is -37.7%.

Consider `Cc1ccc(C(=O)N(CCCN)[C@@H](c2nc3cc(Cl)ccc3c(=O)n2Cc2ccccc2)C(C)C)cc1`, for which the cell viability activity was -65.1%.

In the case of `COc1cc(C(=O)N2CCC(N3CCN(C)CC3)CC2)ccc1Nc1ncc2c(n1)N(C)c1ccccc1C(=O)N2C`, the cell viability activity is -56.1%.

Consider `Cc1ncc(-c2ccnc(Nc3ccc(S(C)(=O)=O)cc3)n2)n1C(C)C`, for which the cell viability activity is -91.5%.

Consider `Cc1noc2c1-c1ccccc1C(c1ccc(Cl)cc1)=N[C@H]2CC(N)=O`, for which the cell viability activity is -53.9%.

In the case of `Nc1ccccc1NC(=O)c1ccc(CNC(=O)OCc2cccnc2)cc1`, the cell viability activity was -71.7%.

On to `O=C1NCCN1CCN1CCC(c2cn(-c3ccc(F)cc3)c3ccc(Cl)cc23)CC1`, for which the cell viability activity was -93.7%.

Consider `CNCCC=C1c2ccccc2CCc2ccccc21`, for which the cell viability activity is -70.1%.

As for `O=C(/C=C\n1cnc(-c2cc(C(F)(F)F)cc(C(F)(F)F)c2)n1)NNc1cnccn1`, the cell viability activity is -73.9%.

With `CC(C)Nc1cc(-c2c[nH]c(C(=O)N[C@H](CO)c3cccc(Cl)c3)c2)c(Cl)cn1`, the cell viability activity is -71.1%.

Take `C[C@@H](NC(=O)c1ncnc(N)c1Cl)c1ncc(C(=O)Nc2cc(C(F)(F)F)c(Cl)cn2)s1`: the cell viability activity was -24.4%.

`CCOC(=O)[C@H](Cc1ccccc1)NC(=O)c1cc(Cl)c(OCCN2CCN(C)CC2)c(Cl)c1O`: the cell viability activity is -34%.

Turning to `CC(C)NCCCn1c(Sc2cc3c(cc2I)OCO3)nc2c(N)ncnc21`, the cell viability activity was -87%.

`S=c1[nH]cnc2nc[nH]c12`: the cell viability activity was -51.6%.

Regarding `C=CC(=O)Nc1cc2c(Nc3ccc(F)c(Cl)c3)ncnc2cc1C#CC(C)(C)N1CCN(C)CC1`, the cell viability activity is -94.8%.

A further assay relates to HT29 sg-Ctrl (RNF43 wildtype). The assay is described as above. The conditions noted are these: 5 µM; 96 h. Here is the method:
as §1
With `C[C@@H]1CC[C@@]2(NC1)O[C@H]1C[C@H]3[C@@H]4CC=C5C[C@@H](O[C@@H]6O[C@H](CO)[C@@H](O[C@@H]7O[C@@H](C)[C@H](O)[C@@H](O)[C@H]7O)[C@H](O)[C@H]6O[C@@H]6O[C@@H](C)[C@H](O)[C@@H](O)[C@H]6O)CC[C@]5(C)[C@H]4CC[C@]3(C)[C@H]1[C@@H]2C`, the cell viability activity is -86.6%.

Regarding `COc1cc2c(Oc3ccc(NC(=O)C4(C(=O)Nc5ccc(F)cc5)CC4)cc3F)ccnc2cc1OCCCN1CCOCC1`, the cell viability activity is -37.8%.

Consider `O=C(NC1CCNCC1)c1n[nH]cc1NC(=O)c1c(Cl)cccc1Cl`, for which the cell viability activity was -83.8%.

`FC(F)(F)Oc1ccc2nc(-c3ccc(OCCOCCOc4ccc(-c5nc6ccc(OC(F)(F)F)cc6[nH]5)nc4)cn3)[nH]c2c1`: the cell viability activity was -16%.

Consider `CCN(CC)c1ccc(C(=C2C=CC(=[N+](CC)CC)C=C2)c2ccccc2)cc1`, for which the cell viability activity was -97.2%.

On to `COc1cc2c(cc1-c1c(C)noc1C)ncc1[nH]c(=O)n([C@H](C)c3ccccn3)c12`, for which the cell viability activity is -68.4%.

For `COc1c(C)c2c(c(O)c1C/C=C(\C)CCC(=O)O)C(=O)OC2`, the cell viability activity was -27.7%.

For the compound `O=C(CCCCCN1C(=O)c2cccc3cccc(c23)C1=O)NO`, the cell viability activity was -71.7%.

For `Cc1cc(Nc2nc(N[C@@H](C)c3ncc(F)cn3)ncc2Cl)[nH]n1`, the cell viability activity is -31.6%.

As to `Cc1cc(Nc2cc(N3CCN(C)CC3)nc(/C=C/c3ccccc3)n2)n[nH]1`, the cell viability activity was -75.7%.

In the case of `NS(=O)(=O)OC[C@@H]1C[C@@H](n2ccc3c(N[C@H]4CCc5ccccc54)ncnc32)C[C@@H]1O`, the cell viability activity was -63.2%.

On to `C[C@H]1O[C@@H](O[C@H]2[C@@H](O)C[C@H](O[C@H]3[C@@H](O)C[C@H](O[C@H]4CC[C@@]5(C)[C@H](CC[C@@H]6[C@@H]5C[C@@H](O)[C@]5(C)[C@@H](C7=CC(=O)OC7)CC[C@]65O)C4)O[C@@H]3C)O[C@@H]2C)C[C@H](O)[C@@H]1O`, for which the cell viability activity was -90.8%.

In the case of `O=C(O)[C@]1(Cc2cccc(Nc3nccs3)n2)CC[C@@H](Oc2cccc(Cl)c2F)CC1`, the cell viability activity is -24.6%.

Take `COC(=O)C[C@](O)(CCCC(C)(C)O)C(=O)O[C@@H]1C(OC)=C[C@]23CCCN2CCc2cc4c(cc2[C@H]13)OCO4`: the cell viability activity is -86.7%.

Turning to `O=C1NC(=O)[C@@H](c2cn3c4c(cccc24)CCC3)[C@@H]1c1c[nH]c2ccccc12`, the cell viability activity is -61.7%.

`CCN(CC)CCNc1ccc(CO)c2sc3ccccc3c(=O)c12`: the cell viability activity is -27.7%.

In the case of `Nc1ccc2cc3ccc(N)cc3nc2c1`, the cell viability activity is -47.4%.

As for `CN1CCC[C@@H]1Cc1c[nH]c2ccc(CCS(=O)(=O)c3ccccc3)cc12`, the cell viability activity was -27.2%.

`O=C(O)c1ccccc1-c1c2cc(I)c(=O)c(I)c-2oc2c(I)c(O)c(I)cc12`: the cell viability activity is -16.3%.

Consider `COc1cc(C(=O)NC2CCN(C)CC2)c(F)cc1Nc1ncc2c(n1)N(C1CCCC1)CC(F)(F)C(=O)N2C`, for which the cell viability activity was -68.1%.

For the compound `CNC(=O)c1ccccc1Nc1cc(Nc2ccc(N3CCOCC3)cc2OC)ncc1C(F)(F)F`, the cell viability activity is -60%.

Consider `CCc1cnn2c(NCc3ccc[n+]([O-])c3)cc(N3CCCC[C@H]3CCO)nc12`, for which the cell viability activity was -84.3%.

Turning to `O=C(Nc1nc2ccc(NC(=O)C34CC5CC(CC(C5)C3)C4)cc2s1)c1ccccc1`, the cell viability activity was -29.4%.

For `Cc1ccc(C(=O)N(CCCN)[C@@H](c2nc3cc(Cl)ccc3c(=O)n2Cc2ccccc2)C(C)C)cc1`, the cell viability activity was -66.5%.

As to `COc1cc(C(=O)N2CCC(N3CCN(C)CC3)CC2)ccc1Nc1ncc2c(n1)N(C)c1ccccc1C(=O)N2C`, the cell viability activity is -57.3%.

Consider `Cc1ncc(-c2ccnc(Nc3ccc(S(C)(=O)=O)cc3)n2)n1C(C)C`, for which the cell viability activity is -87.7%.

Take `Cc1noc2c1-c1ccccc1C(c1ccc(Cl)cc1)=N[C@H]2CC(N)=O`: the cell viability activity is -57.7%.

Turning to `Nc1ccccc1NC(=O)c1ccc(CNC(=O)OCc2cccnc2)cc1`, the cell viability activity is -77.2%.

Consider `O=C1NCCN1CCN1CCC(c2cn(-c3ccc(F)cc3)c3ccc(Cl)cc23)CC1`, for which the cell viability activity was -83.7%.

On to `CNCCC=C1c2ccccc2CCc2ccccc21`, for which the cell viability activity was -77.1%.

Take `O=C(/C=C\n1cnc(-c2cc(C(F)(F)F)cc(C(F)(F)F)c2)n1)NNc1cnccn1`: the cell viability activity is -69.8%.

Consider `CC(C)Nc1cc(-c2c[nH]c(C(=O)N[C@H](CO)c3cccc(Cl)c3)c2)c(Cl)cn1`, for which the cell viability activity is -78.7%.

As to `C[C@@H](NC(=O)c1ncnc(N)c1Cl)c1ncc(C(=O)Nc2cc(C(F)(F)F)c(Cl)cn2)s1`, the cell viability activity is -29.1%.

Take `CCOC(=O)[C@H](Cc1ccccc1)NC(=O)c1cc(Cl)c(OCCN2CCN(C)CC2)c(Cl)c1O`: the cell viability activity was -41.2%.

For the compound `CC(C)NCCCn1c(Sc2cc3c(cc2I)OCO3)nc2c(N)ncnc21`, the cell viability activity was -85.8%.

Consider `S=c1[nH]cnc2nc[nH]c12`, for which the cell viability activity was -49.4%.

Consider `C=CC(=O)Nc1cc2c(Nc3ccc(F)c(Cl)c3)ncnc2cc1C#CC(C)(C)N1CCN(C)CC1`, for which the cell viability activity is -86.1%.

(Values after the supplement of paper PMC9177965.)
